High-throughput results deposited in PubChem by National Center for Advancing Translational Sciences (NCATS).
KDM5B inhibitor: KDM5B demethylase inhibition | KDM5B demethylase, FDH-coupled NADH fluorescence (FDH is formaldehyde dehydrogenase) | Potency, µM (highest dose often 57.7 µM), most hits filed as inhibitors | 2.6% of 220,000 active; note: potency is the fitted concentration of half-maximal effect; 0% is about no effect; nearly all actives have a fitted effect of over 70% in size
Target sequence (Q9UGL1 whole entry, looked up): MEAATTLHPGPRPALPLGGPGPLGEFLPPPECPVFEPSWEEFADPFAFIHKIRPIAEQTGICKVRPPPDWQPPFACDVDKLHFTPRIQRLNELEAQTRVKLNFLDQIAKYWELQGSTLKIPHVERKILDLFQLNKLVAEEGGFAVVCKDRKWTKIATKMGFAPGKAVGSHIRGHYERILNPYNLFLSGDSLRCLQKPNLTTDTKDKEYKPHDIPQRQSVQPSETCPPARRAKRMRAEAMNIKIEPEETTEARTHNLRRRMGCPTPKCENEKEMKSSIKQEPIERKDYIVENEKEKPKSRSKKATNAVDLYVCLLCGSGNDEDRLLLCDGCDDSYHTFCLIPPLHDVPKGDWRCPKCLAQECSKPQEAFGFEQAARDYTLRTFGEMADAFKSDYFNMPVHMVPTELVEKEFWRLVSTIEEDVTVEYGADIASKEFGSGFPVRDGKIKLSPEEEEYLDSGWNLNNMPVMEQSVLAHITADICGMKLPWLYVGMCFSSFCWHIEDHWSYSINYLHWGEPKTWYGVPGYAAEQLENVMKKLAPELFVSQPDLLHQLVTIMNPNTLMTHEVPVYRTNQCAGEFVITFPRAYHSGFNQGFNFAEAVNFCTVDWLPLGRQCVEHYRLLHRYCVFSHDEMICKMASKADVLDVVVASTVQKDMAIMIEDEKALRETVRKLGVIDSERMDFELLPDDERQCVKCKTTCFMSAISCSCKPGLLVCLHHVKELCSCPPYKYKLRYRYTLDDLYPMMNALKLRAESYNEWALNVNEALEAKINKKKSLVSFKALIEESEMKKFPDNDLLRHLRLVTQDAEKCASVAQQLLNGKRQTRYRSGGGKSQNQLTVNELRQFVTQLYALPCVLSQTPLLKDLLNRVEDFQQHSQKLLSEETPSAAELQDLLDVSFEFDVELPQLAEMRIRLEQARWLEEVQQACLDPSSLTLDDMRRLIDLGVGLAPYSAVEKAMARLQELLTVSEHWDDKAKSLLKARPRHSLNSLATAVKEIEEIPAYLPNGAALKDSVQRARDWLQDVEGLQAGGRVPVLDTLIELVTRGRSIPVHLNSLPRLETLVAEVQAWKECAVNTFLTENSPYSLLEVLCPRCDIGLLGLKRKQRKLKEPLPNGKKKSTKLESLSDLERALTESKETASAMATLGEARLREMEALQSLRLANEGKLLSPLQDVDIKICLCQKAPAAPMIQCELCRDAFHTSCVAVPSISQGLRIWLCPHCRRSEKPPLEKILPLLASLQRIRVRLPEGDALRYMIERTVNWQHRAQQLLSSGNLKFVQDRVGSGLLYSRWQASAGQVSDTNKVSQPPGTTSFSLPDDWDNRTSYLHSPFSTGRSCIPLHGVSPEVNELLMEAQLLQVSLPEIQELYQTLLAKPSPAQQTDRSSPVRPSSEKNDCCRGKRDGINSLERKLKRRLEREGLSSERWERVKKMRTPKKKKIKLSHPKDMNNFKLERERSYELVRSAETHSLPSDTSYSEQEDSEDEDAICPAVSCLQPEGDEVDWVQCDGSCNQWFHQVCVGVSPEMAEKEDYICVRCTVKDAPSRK
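qHTS format, multiple compound concentrations. Buffer 50 mM HEPES pH 7.5/0.01% Tween-20; 200 nM KDM5BΔAP final; 10 min compound preincubation; substrate-mix levels 12.5 µM peptide, 25 µM α-KG, 0.25 mM NAD⁺; 30 min RT; ΔRFU.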
SNCA expr inh: SNCA gene expression inhibition; HEK-293 SNCA-luciferase knock-in, luminescence, 24 h; Potency, µM (titrated, usually from 57.2 µM), without a hit: top-dose activity change, negative = inhibition, hits mostly inhibitors; 0.17% of 140,000 active; AID 1671194;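 note: potency is the fitted concentration of half-maximal effect; plate controls were DMSO cells for no effect and cell-free wells for full effect; nearly all actives have a fitted effect of over 45% in size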
IP6K1 inh: inhibitors of human IP6K1; Q92551; IP6K1 kinase, ADP-Glo luminescence, 2 h; hits give low values; activity change, % (series mostly up to about 58 µM); 0.81% of 140,000 active; in the data active = activity change below about -25%; note: % is set by controls: 0 for no effect and ±100 for the full control effect
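ADP-Glo luminescence measures ADP made by human IP6K1 during a 2 h RT reaction with ATP/IP6 (mix at 1.3 mM/130 uM); top library doses 57.5 and 19.1 uM final.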
SNCA viab count: reduces viability of HEK-293 SNCA reporter cells. HEK-293-SNCA-luc viability, GF-AFC fluorescence, 24 h. Potency, µM (series often up to 57.1 µM), inactives show top-dose activity change, negative = cytotoxicity, actives largely listed as cytotoxic. 0.12% of 150,000 active;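 note: potency is the fitted concentration of half-maximal effect; 0% = DMSO-treated cells and -100% = medium-only wells without cells; nearly all actives have a fitted effect of over 30% in size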
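Cytotoxicity counterscreen: after 24 h compound treatment of genome-edited SNCA-luciferase HEK-293 cells, live-cell protease substrate GF-AFC read by fluorescence after 30 min; activity scaled between DMSO (0%) and medium-only (-100%), curves Hill-fitted.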
An asterisk follows results filed as active; i = inactive; ? = inconclusive; . = not tested or not shown; [ ] = remark or other dose. This is a sample that favours compounds with a hit; in the whole collection about 2.8% have one here. Unless noted, calls come from the whole dose curve; as a rule, active = well fitted curve in the direction sought with a large enough effect; inconclusive = small, poorly fitted or top-dose-only effect, or another doubt; inactive = no such curve, though single readings can be large; an effect the other way counts as inactive or inconclusive.

SMILES	KDM5B inhibitor	SNCA expr inh	IP6K1 inh	SNCA viab count
Cc1cn2nc(C(=O)N3CCCC3)cc2c(N(C)Cc2ccccc2)n1	?	?	0.1	?
CCc1noc(-c2ccn3c(CNC(=O)CCc4ccccc4)nnc3c2)n1	25.1µM*	-23.8%	-1.4	2.0%
CCN(c1ccccc1)S(=O)(=O)c1ccc(NC(=O)c2nc(S(C)(=O)=O)ncc2Cl)cc1	?	?	-43.2*	10µM*
Cc1cccc(-c2ocnc2C(=O)NCC(C)c2ccccc2)c1 (stereo not drawn)	i	.	.	.
O=C(c1cccnc1)N1C[C@@H]2OCC(=O)N(Cc3ccccn3)[C@@H]2C1	i	-22.7%[87.6 µM]	-5.3	3.6%[87.6 µM]
O=C(NCc1ccc(F)cc1Cl)c1noc(-c2ccc3c(c2)OCO3)n1	31.6µM*	35.4%	-6.5	-8.5%
Cc1cn2nc(C(=O)NCc3ccc(C(C)C)cc3)cc2c(N2CCCC2)n1	35.5µM*	0.0%	19.8	2.0%
COc1cccc(-c2ncc3c(n2)OCCN(c2ccccc2)C3=O)c1OC	i	59.4%[87.6 µM]	13.7	2.6%[87.6 µM]
CCC(C)NC(=O)c1ccc(-c2cccc(C#N)c2)o1 (stereo not drawn)	25.1µM*	35.1%	12.8	-8.9%
O=C(O)c1ccc(-c2ccc(N3CCCCCC3)nc2)cc1	?	51.4%	-12.1	-7.1%
Cc1ccc(S(=O)(=O)c2ccc([N+](=O)[O-])o2)cc1	.	.	-8.5	9.47µM*
O=C(NCc1ccc(F)cc1)c1nc(-c2cccc(F)c2)c2cnccn12	i	6.8%	10.5	-17.7%
CSc1ccccc1-c1nc(C2CCOC2)no1 (stereo not drawn)	28.2µM*	59.2%	-2.4	-11.1%
O=C(NCc1cccnc1)c1nc(-c2ccc(Cl)cc2Cl)c2cnccn12	?	-10.5%	-13.6	-12.1%
CCn1cc(-c2cc3c(cn2)CN(Cc2cccnc2)CCN3)cn1	31.6µM*	141.9%[87.6 µM]	-12.6	-2.0%[87.6 µM]
COc1ccc(-c2cc3nc4c(c(=O)n3[nH]2)CCN(C(=O)COc2ccccc2C)C4)cc1	31.6µM*	33.9%	29.5	-3.7%
CC(=O)N1C[C@@H]2CCCN3CCC[C@@H]([C@H]23)[C@H]1CCCC(=O)N(C)C	20µM*	-2.5%	1.2	-0.3%
CCOc1nccn2c(-c3ccc(CN4CCN(C(C)=O)CC4)cc3)cnc12	?	-11.2%[87.6 µM]	-19.8	-2.3%[87.6 µM]
O=c1ncn(CC2CC2)c2ccc(-c3ccc(Cl)cc3)nc12	39.8µM*	137.5%[87.6 µM]	1.7	7.0%[87.6 µM]
CCOC(=O)[C@H]1C[C@]2(CCCCN(C)C2=O)N(C(=O)c2ccccc2)[C@H]1c1ccco1	.	.	-9.6	.
Cc1nn2c(c1-c1ccccc1OCc1ccccc1)N(Cc1ccccc1)CCC2	?	?	22.9	?
O=C(NCCCN1CCOCC1)c1cccnc1N1CC2CC(C1)[C@H]1CCCC(=O)N1C2 (stereo partly drawn)	28.2µM*	10.2%	3.8	2.4%
Cc1ccccc1-c1cc(-c2ccc(=O)[nH]c2)c2cncn2c1	35.5µM*	5.5%[87.6 µM]	-4.3	9.6%[87.6 µM]
CC(C)C(=O)Nc1cccc(Cl)c1Cl	i	.	.	.
CCC1C(=O)N(C)c2cnc(Nc3ccc(C(=O)NC4CCC(N5CCN(CC6CC6)CC5)CC4)cc3OC)nc2N1C(C)C (stereo not drawn)	.	.	-7.9	23.8µM*
SMILES	KDM5B inhibitor	SNCA expr inh	IP6K1 inh	SNCA viab count
CCCCNC(=O)c1cc2n(n1)CC(c1ccc3c(c1)OCO3)OC2 (stereo not drawn)	i	-5.8%	25.2	-3.9%
CC1=C[C@@H](CNC(=O)C(C)(C)C)[C@H](C(C)C)C[C@H]1CC(=O)N1CCN(c2ccccn2)CC1	20µM*	-13.9%	1.2	-26.6%
COc1ccc(CNC23CC4CC(CC(C4)C2)C3)c2ccccc12	i	.	.	.
CCNC(=O)NCC1Cn2cccc2CN1C (stereo not drawn)	22.4µM*	-20.1%	-2.0	2.0%
CCc1noc(-c2cccn3c(CNC(=O)COc4ccccc4)nnc23)n1	31.6µM*	?	-7.0	-4.8%
Cc1c(C)n(C)c2ccc(C(=O)N3CCN(c4ccccn4)CC3)cc12	i	.	.	.
COc1cc(C(=O)OCC(=O)c2ccc(Cl)cc2)ccc1OCc1ccccc1Cl	i	.	.	.
COc1ccc(NC(=O)CSc2nnc(-n3nc(C)cc3C)n2N)cc1Cl	i	.	.	.
O=C(NC1CCC1)C1CCCN(C2CCN(C3Cc4ccccc4C3)CC2)C1 (stereo not drawn)	i	28.3%	-6.8	0.6%
Cc1ccc2nc(C3CCCN(Cc4ccc(-c5cncnc5)cc4)C3)[nH]c(=O)c2c1 (stereo not drawn)	?	2.6%	-5.4	3.5%
CCc1cnc(N2CCC(Oc3cnc4c(ccn4CCN[S+](C)(=O)[O-])c3)CC2)nc1	28.2µM*	-20.8%	-13.3	-10.0%
COC(=O)c1ccc(OC(=O)/C=C/c2ccc(Br)o2)cc1	i	.	.	.
Cc1cn2nc(C(=O)N3CCN(c4ccccn4)CC3)cc2c(N2CCCC2)n1	25.1µM*	-1.2%	2.8	?
Cc1ccc(-c2ncc(C(=O)Nc3ccc(F)cc3C)c(-c3ccncc3)n2)cc1	i	10.8%	-3.7	-11.8%
COc1cc2ncnc(N3CC4CCC(C3)N4CC(F)(F)F)c2cc1OC	i	17.2%	27.6	-2.8%
CC(NC(=O)COc1ccc(F)cc1)C(=O)N1CCN(c2ccccn2)CC1 (stereo not drawn)	28.2µM*	?	11.7	-12.2%
CN1CCN(c2cc(=O)c3ccnc(-c4ccccc4O)c3o2)CC1	?	3.1%[87.6 µM]	-15.0	-1.6%[87.6 µM]
COc1ccccc1-c1cccc(CN2CCC(NC(=O)Cc3cccc(Cl)c3)CC2)c1	.	-17.2%	-3.1	0.2%
O=C(c1ccccc1Br)N(Cc1ccc2cc[nH]c2c1)C1CC1	i	.	.	.
CCS(=O)(=O)c1ncc(Cl)c(C(=O)Nc2ccc(S(=O)(=O)N(C)c3ccccc3)cc2)n1	?	2.82µM*	-21.0	10µM*
Cc1ccc2nc(C3CCCN(Cc4cccc(-c5cccs5)c4)C3)[nH]c(=O)c2c1 (stereo not drawn)	?	?	21.1	3.4%
O=C(Cn1cc(SCc2cccc(F)c2)c2ccccc21)N1CCOCC1	?	99.6%	-1.4	-22.6%
Cc1ccoc1C(=O)N[C@@H]1CN(c2ncccn2)C[C@H]1CO	25.1µM*	-2.8%	5.5	-2.3%
Cc1cc(C)c(CNC(=O)c2cc(-c3cnn(C)c3C)cc3c2OCCN3C)c(=O)[nH]1	31.6µM*	1.0%[87.6 µM]	-19.5	-3.1%[87.6 µM]
CN1CCC2(C1)CN(CC1CC1)c1ccc(C(=O)NCc3cccs3)cc12 (stereo not drawn)	?	4.0%[87.6 µM]	-1.7	-9.1%[87.6 µM]
SMILES	KDM5B inhibitor	SNCA expr inh	IP6K1 inh	SNCA viab count
O=C(N1CCCC1)C1(CCO)CCN(c2ncccn2)C1 (stereo not drawn)	28.2µM*	-10.0%	-7.0	-7.4%
COc1ccc(F)cc1-c1ccc(C(=O)O)cc1	100µM*	-12.0%[87.6 µM]	-10.5	-0.3%[87.6 µM]
S=C(NCCC(c1ccccc1)c1ccccc1)NC1CC1	i	.	.	.
COc1ccc(-c2onc(C)c2C(=O)NCCSCc2ccco2)cc1	22.4µM*	12.4%	7.2	20.8%
COc1nc2ccccc2nc1N1CCC(C(=O)Nc2ccc(C)c(Cl)c2)CC1	i	.	.	.
COc1ccccc1-c1nc(C(=O)NCc2ccc(F)cc2)n2ccccc12	79.4µM*	17.9%	-17.5	-0.7%
O=C(COc1cc(O)c2c(=O)cc(-c3ccccc3)oc2c1)N1CCCCC1	i	.	.	.
